Experimental data from the supplement of paper PMC9925115.
± gives the uncertainty stated by the source.

system: FLX1; test: cell viability z-score within plate (CellTiter-Glo), mean of 3 biological replicates; higher = higher viability relative to plate (less growth inhibition); conditions: 2 µM; time (hr): 120
Protocol: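 FLX1 fibrolamellar carcinoma cells (DNAJB1-PRKACA fusion), 600 cells/well in 384-well plates, treated with a Selleck kinase inhibitor library (L1200) at 2 uM for 5 days (120 hr); viability by CellTiter-Glo. A z-score was computed within each plate and averaged over three biological replicates.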

SMILES | cell viability z-score within plate
COc1ccc(-c2ccc3ncc4c(c3c2)n(-c2ccc(N3CCNCC3)c(C(F)(F)F)c2)c(=O)n4C)cn1 | 0.514 ± 0.38
N#Cc1c(O)c2c(-c3ccc(-c4ccccc4O)cc3)csc2[nH]c1=O | 0.457 ± 0.29
COc1ncc(-c2ccc3nccc(-c4ccnnc4)c3c2)cc1NS(=O)(=O)c1ccc(F)cc1F | 0.539 ± 0.32
O=C(/C=C/c1ccc2ccccc2n1)c1ccncc1 | 0.276 ± 0.49
O=C(O)c1ccc(-c2c[nH]c3ncc(-c4ccccc4)cc23)cc1C1CCCC1 | -1.12 ± 1.1
COc1cc(F)c(F)c(Nc2ccc(I)cc2F)c1NS(=O)(=O)C1(C[C@H](O)CO)CC1 [Refametinib (RDEA119, Bay 86-9766)] | -1.34 ± 1.7
Nc1nc(N)c(N=O)c(OCC2CCCCC2)n1 | 0.662 ± 0.19
CN1CCCN(C(=O)c2cccc(-c3ccc(/C=C4/C(=O)Nc5ccc(Cl)cc54)o3)c2)CC1 | 0.408 ± 0.47
C[C@@H](NC(=O)c1ncnc(N)c1Cl)c1ncc(C(=O)Nc2cc(C(F)(F)F)c(Cl)cn2)s1 | 0.647 ± 0.28
Cc1cc(C(=O)NOCCO)c(Nc2ccc(I)cc2F)n(C)c1=O | 0.132 ± 0.35
Oc1ccc(Nc2nc(-c3ccc(Cl)cc3)cs2)cc1 | 0.219 ± 0.2
CNC(=O)c1nn(C)c2c1C(C)(C)Cc1cnc(Nc3ccc(N4CCN(C)CC4)cc3)nc1-2 | 0.949 ± 0.33
N#C/C(=C\c1ccc(O)c(O)c1)C(=O)NCc1ccccc1 [AG-490 (Tyrphostin B42)] | -0.668 ± 1.4
CC(C)c1cnn2c(NCc3ccccc3)cc(NCCCCCCN)nc12 | 0.577 ± 0.3
Cc1[nH]c(/C=C2\C(=O)Nc3ccc(S(=O)(=O)N(C)c4cccc(Cl)c4)cc32)c(C)c1C(=O)N1CCN(C)CC1 | -0.214 ± 0.72
NC(=O)c1ccc(N(C(N)=O)c2c(F)cccc2F)nc1-c1ccc(F)cc1F | -1.05 ± 0.15
O=C(NCc1ccccc1)c1csc(Nc2ccncn2)n1 [Thiazovivin] | -0.686 ± 0.81
Cc1nc(Nc2n[nH]c3c2CN(C(=O)N[C@H](CN(C)C)c2ccccc2)C3(C)C)c2sccc2n1 | 1.12 ± 0.47
CNC(=O)c1cc(Oc2ccc(NC(=O)Nc3ccc(Cl)c(C(F)(F)F)c3)cc2)ccn1 [Sorafenib] | -1.7 ± 1.3
Clc1ccc(C2(c3ccc(-c4cn[nH]c4)cc3)CCNCC2)cc1 | 0.815 ± 0.24

SMILES | cell viability z-score within plate
Cc1cc2c(F)c(Oc3ncnn4cc(OC[C@@H](C)OC(=O)[C@H](C)N)c(C)c34)ccc2[nH]1 | 0.531 ± 0.22
CCN(CC)CCNC(=O)c1c(C)[nH]c(/C=C2\C(=O)Nc3ccc(F)cc32)c1C [Sunitinib Malate] | -0.049 ± 0.26
CCCNC(=O)Nc1ccc(Oc2ncnc3cc(OC)c(OC)cc23)cc1Cl | 0.704 ± 0.077
N#CC[C@H](C1CCCC1)n1cc(-c2ncnc3[nH]ccc23)cn1 | 0.242 ± 0.22
C[C@H](Nc1ncnc2nc[nH]c12)c1cc2cccc(Cl)c2c(=O)n1-c1ccccc1 [Duvelisib (IPI-145, INK1197)] | 0.585 ± 0.95
CC[C@H](CO)Nc1nc(NCc2ccccc2)c2ncn(C(C)C)c2n1 [Roscovitine (Seliciclib,CYC202)] | 0.283 ± 0.3
Cc1nc(Nc2cnn(C3CCNCC3)c2)nc2c1N(C)C(=O)c1cc3ccccc3cc1N2C | 1.62 ± 0.12
Fc1cc(-c2cccc3ncc(-c4cnn(C5CCNCC5)c4)nc23)cc(F)c1CN1CCOCC1 | -1.08 ± 1.1
CCCCCCCCCCCCc1ccc(S(=O)(=O)Nc2nncs2)cc1 | 1.17 ± 0.77
C#Cc1cccc(Nc2ncnc3cc4c(cc23)OCCOCCOCCO4)c1 [Icotinib] | 0.676 ± 0.52
CCC(=O)Nc1cccc(Oc2nc(Nc3ccc(N4CCN(C)CC4)cc3OC)ncc2Cl)c1 | 0.708 ± 0.11
C#Cc1cccc(Nc2ncnc3cc(OC)c(OCCCCCCC(=O)NO)cc23)c1 | -0.217 ± 0.35
CN1CCN(c2cccc(Nc3nc4c(-c5ccc(S(C)(=O)=O)cc5)cccn4n3)c2)CC1 | 1.01 ± 0.27
Nc1ncnc2c1c(-c1cnc3[nH]ccc3c1)nn2C1CCCC1 | -0.241 ± 0.65
COc1cc2nccc(Oc3ccc(NC(=O)C4(C(=O)Nc5ccc(F)cc5)CC4)cc3)c2cc1OC | 0.561 ± 0.36
Cc1ccc(C(=O)Nc2ccc(CN3CCN(C)CC3)c(C(F)(F)F)c2)cc1C#Cc1cnc2[nH]ncc2c1 [GZD824 Dimesylate] | -0.246 ± 0.26
OCCn1cc(-c2cnc3nnn(Cc4ccc5ncccc5c4)c3n2)cn1 | 0.158 ± 1.6
Cc1nc(N)sc1-c1ccnc(Nc2ccc(N3CCOCC3)cc2)n1 | 0.352 ± 0.28
C=CC(=O)Nc1ccc2ncnc(Nc3ccc(OCc4cccc(F)c4)c(Cl)c3)c2c1 | 0.819 ± 0.26

system: FLX1 + dox-induced PRKAR1A G325D; test: difference in log2 fold change of viability vs plate median (dox-induced PRKAR1A G325D minus uninduced); higher = compound less effective when PKA is inhibited; conditions: concentration: not stated (2 or 5 uM); 5 days
Protocol: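 For each plate a log2 fold change vs the plate median was derived, and the values without dox were subtracted from those with dox, averaged over three biological replicates.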

SMILES | difference in log2 fold change of viability
N#Cc1c(O)c2c(-c3ccc(-c4ccccc4O)cc3)csc2[nH]c1=O | 0.134
O=C(/C=C/c1ccc2ccccc2n1)c1ccncc1 | -0.467
Cc1cc2c(F)c(Oc3ncnn4cc(OC[C@@H](C)OC(=O)[C@H](C)N)c(C)c34)ccc2[nH]1 | 0.461
